This is a sample that favours compounds with a hit; in the whole collection about 2.9% have one here.
Pol beta inh = DNA polymerase beta (human) inhibition. P06746. Pol beta primer extension/strand displacement, fluorescence kinetic. Potency, µM (doses to about 114 µM), usual class: inhibitors. actives 1.3% (n = 340,000). AID 485314
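Enzyme-only controls used 10 nM Pol beta; buffer lacking enzyme served as negative control. Compound preincubated 15 min, then 50 nM substrate added; 0 and 10 min reads at room temperature.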
Pol eta inh-1 = DNA polymerase eta (human) inhibition; recombinant Pol eta, fluorescent DNA replication assay; Potency, µM (titrated, usually from 114 µM), actives largely listed as inhibitors; actives 1.2% (n = 390,000); AID 588591
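Pol eta (10 nM) was preincubated with compounds for 15 min at room temperature, after which fluorescent replication substrate (50 nM final) was added to start the reaction. Fluorescence was read kinetically at 0 and 10 min.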
12-LOX inh = ALOX12 (human) lipoxygenase inhibition; P18054; purified 12hLO, xylenol orange hydroperoxide absorbance; Potency, µM (doses to about 108 µM), most hits filed as inhibitors; actives 1.1% (n = 580,000); AID 1671190
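Hydroperoxide product was detected by ferrous iron/xylenol orange as the 573 to 405 nm absorbance ratio. Arachidonic acid at 40 uM (final) was turned over for 30 min at room temperature by 150 nM human 12hLO, pH 7.0 Hepes buffer, after 15 min compound preincubation.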
Pol kappa inh-1 = blocks human DNA polymerase kappa activity. Q9UBT6. purified Pol kappa, fluorescent DNA synthesis assay, 10 min. Potency, µM (titrated, usually from 107 µM), usual class: inhibitors. actives 0.53% (n = 400,000)
Target sequence (Q9UBT6 whole entry, looked up): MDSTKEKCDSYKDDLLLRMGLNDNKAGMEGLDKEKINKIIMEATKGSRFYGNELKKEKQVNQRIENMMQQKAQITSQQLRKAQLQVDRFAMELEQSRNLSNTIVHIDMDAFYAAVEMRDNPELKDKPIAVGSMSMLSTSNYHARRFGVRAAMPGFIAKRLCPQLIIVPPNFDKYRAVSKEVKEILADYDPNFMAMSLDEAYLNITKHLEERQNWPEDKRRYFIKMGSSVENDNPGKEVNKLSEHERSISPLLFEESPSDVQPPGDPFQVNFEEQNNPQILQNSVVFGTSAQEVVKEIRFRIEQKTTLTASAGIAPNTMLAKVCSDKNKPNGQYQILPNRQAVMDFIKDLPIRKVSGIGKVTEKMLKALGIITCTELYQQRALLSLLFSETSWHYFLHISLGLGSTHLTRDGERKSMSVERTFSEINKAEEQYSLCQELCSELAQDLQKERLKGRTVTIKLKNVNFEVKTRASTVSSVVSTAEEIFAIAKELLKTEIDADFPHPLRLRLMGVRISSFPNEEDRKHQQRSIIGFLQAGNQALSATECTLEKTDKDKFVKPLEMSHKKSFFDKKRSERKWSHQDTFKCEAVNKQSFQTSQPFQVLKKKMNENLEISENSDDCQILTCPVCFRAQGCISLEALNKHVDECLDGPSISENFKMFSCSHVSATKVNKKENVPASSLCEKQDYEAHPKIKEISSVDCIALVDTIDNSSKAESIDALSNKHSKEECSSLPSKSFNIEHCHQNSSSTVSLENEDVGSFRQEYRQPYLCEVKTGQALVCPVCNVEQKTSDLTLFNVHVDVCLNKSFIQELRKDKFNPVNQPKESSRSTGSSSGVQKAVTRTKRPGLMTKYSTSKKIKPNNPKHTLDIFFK
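Enzyme at 10 nM met test compounds for 15 min at room temperature. Substrate addition (50 nM final) began the reaction, which was monitored by fluorescence at 0 and 10 min.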
Pol iota inh = blocks human DNA polymerase iota activity; Pol iota fluorescent replication assay, 10 min; Potency, µM (titrated, usually from 115 µM), usual class: inhibitors; actives 1% (n = 390,000); AID 588590
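Fluorescent replication assay read twice, at 0 min and 10 min after adding 50 nM (final) substrate. Enzyme (10 nM) and compounds were first incubated 15 min at room temperature; enzyme-free buffer wells were negative controls.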
PI5P4Ka inh = PI5P4K alpha (human) kinase inhibition; PI5P4Kalpha enzyme, ADP-Glo luminescence, 60 min; active compounds read low; max response, %; actives 1.2% (n = 330,000); AID 652105; active = max response of -50% or lower; inconclusive = between -30% and -50%; inactive = -30% or higher; also: value at the top dose of about 77 µM
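Single end-point luminescence (ADP-Glo) quantified ADP from PI5P4Kalpha turnover; ATP 5 microM final, 1 h at RT, 0.1% CHAPS and 0.28 mM EGTA in HEPES pH 7.4.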
PGK validate = blocks T. brucei phosphoglycerate kinase. shares compounds with Pol kappa inh-1. TbPGK coupled GAPDH assay, Kinase-Glo luminescence. Potency, µM (series often up to 57.5 µM), actives largely listed as inhibitors. actives 79% (n = 500). AID 686980; also: nearly all actives have a fitted effect of over 65% in size
Pol iota confirm = Inhibitors of human DNA polymerase iota, confirmation; shares compounds with Pol kappa inh-1; Pol iota primer extension, TAMRA/BHQ fluorescence; Potency, µM, actives largely listed as inhibitors; actives 77% (n = 1,500); AID 720496
Pol kappa inh-2 = Pol kappa (human) inhibition, cherry-pick confirmation. purified Pol-kappa, fluorescent strand-displacement substrate. shares compounds with Pol eta inh-1. Potency, µM, hits mostly inhibitors. actives 76% (n = 920)
Pol eta inh-2 = confirmation of human DNA polymerase eta inhibitors | shares compounds with Pol eta inh-1 | Pol eta primer extension, TAMRA/BHQ fluorescence, 10 min | Potency, µM, usual class: inhibitors | actives 64% (n = 2,600) | AID 720502
Numbers stand for hits; n = inactive; u = inconclusive; x = not tested or not shown. Unless noted, calls follow the shape of the dose curve; as a rule, active = well fitted curve in the direction sought with a large enough effect; inconclusive = small, poorly fitted or top-dose-only effect, or another doubt; inactive = no such curve, though single readings can be large; an effect the other way counts as inactive or inconclusive.

SMILES	Pol beta inh	Pol eta inh-1	12-LOX inh	Pol kappa inh-1	Pol iota inh	PI5P4Ka inh	Pol iota confirm	Pol eta inh-2	others
COc1ccccc1/C=C1\SC(=S)N(NS(=O)(=O)c2ccccc2)C1=O	n	u	n	n	n	n	x	x
FC(F)Oc1ccc(NC(=S)NCc2ccccc2)cc1	n	n	u	n	n	n	x	x
CC(Oc1cccc(Br)c1)c1nc(-c2ccncc2)no1 (centres undefined)	x	x	n	x	x	x	x	x
CCOc1ccccc1C(=O)Nc1ccc2oc(=O)ccc2c1	x	x	n	x	x	x	x	x
C=C(C)C(=O)Nc1cccc(C2=NOC3(C2)C[C@@H](C(N)=O)N(C(=O)c2cc([N+](=O)[O-])cc([N+](=O)[O-])c2C)C3)c1 (some centres undefined)	20µM	12.6µM	n	50.1µM	u	n	u	19	PGK validate=u
Cc1ccc2c(=O)cc(C(=O)Nc3ccc(S(N)(=O)=O)cc3)oc2c1	x	x	n	x	x	x	x	x
CN(C)CCNc1ccc2ncn3c4ccc(O)cc4c(=O)c1c23	x	u	u	22µM	79µM	n	12	x	Pol kappa inh-2=9.5
CCn1ccc2cc(S(=O)(=O)N3CCC(C(=O)NCCCOC)CC3)ccc21	x	x	n	x	x	x	x	x
O=C1Nc2ccccc2/C1=N/N=C/c1ccc(-c2ccc([N+](=O)[O-])cc2)o1	n	u	n	n	n	n	u	x
O=C(N/N=C/c1cccn1-c1cccc(C(=O)O)c1)Nc1ccccc1	28µM	7.9µM	n	79µM	u	n	75	60
Cn1c(C(=O)NC2CCCCC2)cc2sccc21	n	n	n	n	n	x	x	x	PGK validate=u
CN1\C(=C/C=C/C=C/C=[N+](C)C)C(C)(C)c2ccccc21	15.8µM	39.8µM	n	50.1µM	17.8µM	u	37.7	33.8	Pol kappa inh-2=37.7
CCS(=O)(=O)C1=NN2C(=N)/C(=C\c3ccc(SCc4ccco4)o3)C(=O)N=C2S1	11µM	4.5µM	35µM	28µM	u	-91	38	17
C=C(C)C(=O)Nc1cccc(C2=NOC3(C2)C[C@@H](C(N)=O)N(C(=O)C(=C)C)C3)c1 (some centres undefined)	3.55µM	10µM	n	u	50.1µM	n	x	16.9	PGK validate=5.8µM
COc1ccc2nc(SCc3nc(-c4cccc(Cl)c4)no3)[nH]c2c1	x	x	n	x	x	x	x	x
Cc1occc1C(=O)NC(C)c1cccc(Br)c1 (centres undefined)	x	x	n	x	x	x	x	x
O=C(NC12CC3CC(CC(C3)C1)C2)c1ccc2c(c1)CCC2	x	x	n	x	x	x	x	x
COc1ccc2c(=O)c3c(=O)n(Cc4ccco4)c(-c4ccco4)nc3oc2c1	u	35µM	u	71µM	20µM	x	67	43
CC(=O)N1CCC2(CC1)OC(=O)N(Cc1ccccc1)C2(C)c1ccccc1 (centres undefined)	x	x	n	x	x	x	x	x
CC(/C=C1\SC(=S)N(CCC(=O)Nc2ccc(O)cc2)C1=O)=C\c1ccccc1	n	n	n	n	n	n	x	x
CCN(c1ccccc1)S(=O)(=O)c1cc(C(=O)O)ccc1C	12.6µM	12.6µM	u	n	u	u	7.52	9.53	Pol kappa inh-2=5.32
CC(=O)Nc1ccc(OCc2cccc(-c3nc4ccccc4c(=O)n3Cc3ccco3)c2)cc1	x	x	x	x	x	x	x	u
COC(=O)c1ccccc1-c1c2ccc(=N)cc-2oc2cc(N)ccc12	x	50.1µM	n	28.2µM	79.4µM	n	23.8	75.7	Pol kappa inh-2=47.4
COc1cccc(COC(=O)C2CCN(S(=O)(=O)c3ccc(F)cc3)CC2)c1	x	x	n	x	x	x	x	x
COCCn1c(=S)[nH]c2sc3c(c2c1=O)CCC(C)C3 (centres undefined)	n	n	u	n	n	u	x	x
SMILES	Pol beta inh	Pol eta inh-1	12-LOX inh	Pol kappa inh-1	Pol iota inh	PI5P4Ka inh	Pol iota confirm	Pol eta inh-2	others
COc1ccc2c(c1)-c1nc(NC(=O)c3ccc(C)cc3)sc1CC2	n	n	u	n	n	x	x	x
CC1=C(C(=O)OCC(Cl)(Cl)Cl)N2C(=O)C(NC(=O)Cc3ccccc3)C2SC1 (centres undefined)	n	n	n	n	n	n	x	x
COc1cccc(/C=N/NC(=O)c2cc3cc([N+](=O)[O-])ccc3s2)c1O	3.55µM	3.55µM	u	n	14.1µM	n	x	47.8	PGK validate=2.91µM
Cc1cc(=O)n(CC(=O)NC(C)c2ccccc2)c2c1c(C)nn2C (centres undefined)	31.6µM	39.8µM	50.1µM	u	n	x	67	84.9
O=C1NN(c2ccccc2)C(=O)/C1=C/c1ccc(-c2ccc(C(=O)O)cc2)o1	u	7.1µM	u	18µM	3.5µM	u	24	27
Cn1c(SCC(=O)c2ccc(O)c(O)c2)nnc1-c1ccccc1	n	n	n	n	u	n	x	x
O=C(N/N=C/c1ccc(O)c(O)c1)N/N=C/c1ccc(O)c(O)c1	0.32µM	0.71µM	u	0.79µM	0.89µM	-69	3	6	PGK validate=1.2µM;Pol kappa inh-2=2.1
COc1ccc2[nH]c(=O)c(-c3noc(-c4ccccc4)n3)cc2c1	n	u	n	n	u	n	42	67
Cc1ccc(C2=N/C(=C\c3coc4ccccc4c3=O)C(=O)O2)cc1	x	x	n	x	x	x	x	x
CNC(=O)c1ccc(CN(CC(=O)NC2(C#N)CCCCC2)C2CC2)cc1	x	x	n	x	x	x	x	x
CC(=O)Nc1ccc(-n2nnnc2SCC(=O)Nc2cccc(NC(=O)c3ccco3)c2)cc1	u	u	n	n	28.2µM	n	53.2	u
O=C(O)/C=C/C(=O)Nc1cccc2cccnc12	n	n	n	n	n	n	x	x
CN1C[C@@H](NC(=O)c2cccs2)C[C@H]1c1nc(-c2ccc(F)cc2)no1	x	x	n	x	x	x	x	x
[O-][n+]1c2ccccc2[n+]([O-])c2cc(O)ccc21	22.4µM	17.8µM	u	u	u	-54.2	u	u	PGK validate=32.6µM;Pol kappa inh-2=u
CCCCn1c(=O)[nH]c(=O)c2c1nc(CSc1nnnn1-c1ccc(C)cc1C)n2CCC	x	x	n	x	x	x	x	x
Cc1ccc(-c2nn(CC(=O)NC3CC3)c(=O)c3ccccc23)cc1	x	x	n	x	x	x	x	x
O=C(O)COc1ccc(/C=N/NC(=O)c2ccc(-c3csc(Nc4ccc(Cl)cc4)n3)cc2)cc1	u	2.51µM	u	7.94µM	2.82µM	-69.2	2.99	10.7
O=C1C(Cl)=C(NCCc2ccccc2)C(=O)c2ccccc21	x	22µM	4µM	n	3.5µM	-85	47	48
COC1=C(N)C(=O)c2nc(C)ccc2C1=O	x	8.9µM	u	u	18µM	n	24	30	Pol kappa inh-2=19
CN1C(=O)/C(=C/c2ccc(C(=O)Nc3ccc(O)cc3C(=O)O)cc2)SC1=S	u	22µM	u	n	u	u	75	43
